Shown are actives, neighbours in structure and some others; about 3.5% of the full set was active somewhere.
TEAD-YAP inh: TEAD-YAP interaction inhibition; HEK-TIYL cells, TEAD-Gal4/YAP UAS-luciferase luminescence; inhibition, % at 9.12 µM; 640,000 compounds, 1.4% hits; in the data active = inhibition above about 32%;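 also: 0% = median of test compound wells and 100% = reference inhibitor wells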
FBW7 act: activators of human E3 ligase FBW7 | Q969H0 | AlphaScreen FBW7–phospho-cyclin E peptide binding, activator screen | normalized activity (activation), % at 26.1 µM | 650,000 compounds, 0.13% hits | AID 1259310; in the data active = normalized activity above about 1.9%;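 also: purified mutant Fbw7 with reduced substrate affinity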
MITF inh: blocks human microphthalmia-associated transcription factor | 650,000 compounds, 0.91% hits | AlphaScreen MITF homodimerization, bead proximity signal | inhibition, % at 2.6 µM | O75030 | AID 1259374; in the data active = inhibition above about 50%;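 also: 0% = vehicle wells with protein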
Target sequence (O75030 whole entry, looked up): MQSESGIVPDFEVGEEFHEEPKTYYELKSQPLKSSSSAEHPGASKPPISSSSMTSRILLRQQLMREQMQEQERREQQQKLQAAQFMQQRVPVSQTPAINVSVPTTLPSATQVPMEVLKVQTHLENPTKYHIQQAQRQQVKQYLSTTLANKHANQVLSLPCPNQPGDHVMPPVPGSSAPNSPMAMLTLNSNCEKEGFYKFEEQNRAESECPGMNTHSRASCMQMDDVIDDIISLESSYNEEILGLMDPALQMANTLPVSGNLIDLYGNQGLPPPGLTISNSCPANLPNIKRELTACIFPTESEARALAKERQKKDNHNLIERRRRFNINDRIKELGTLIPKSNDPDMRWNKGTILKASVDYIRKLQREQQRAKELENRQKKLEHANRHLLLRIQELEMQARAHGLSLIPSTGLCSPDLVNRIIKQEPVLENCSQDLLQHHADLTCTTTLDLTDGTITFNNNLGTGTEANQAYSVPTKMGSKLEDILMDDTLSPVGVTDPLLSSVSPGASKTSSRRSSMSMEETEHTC
GPR151 activ: activators of human GPR151; 650,000 compounds, 1% hits; activation, % at 11.2 µM; PathHunter beta-arrestin GPR151 cells, luminescence; Q8TDV0; in the data active = activation above about 4.9%;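 also: 0% = median of compound wells and 100% = cells with positive control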
An asterisk follows results filed as active; . = no result shown; ! = not confirmed by another sample.

SMILES | TEAD-YAP inh | FBW7 act | MITF inh | GPR151 activ
O=C(Cn1c2[n+](c3ccccc31)CC(O)CS2)N1CCCCCC1 (centres undefined) | 1 | 0 | -16 | 1
Cc1ccc(S(=O)(=O)Nc2ccccc2C(=O)Nc2nc(-c3ccc(F)cc3)cs2)cc1 | 54* | 0 | 0 | 2
Cc1nc(NCCCO)cc(-c2cncc(-c3ccccc3)c2)n1 | -21 | 1 | 12 | 2
Cc1c(C(=O)OC(C)C)[nH]c2c1C(=O)CC(c1cccs1)C2 (centres undefined) | 60* | 0 | -1 | 1
Cc1ccc(C2=NNC(c3ccc(O)cc3O)S2)cc1 (centres undefined) | 80* | 1 | 10 | -1
Cc1ncn(-c2ccc(Nc3ncc4cccc(-c5ccccn5)c4n3)cc2)n1 | 42* | 0 | 22 | 0
CCC(C)NCCOc1ccccc1[N+](=O)[O-] (centres undefined) | 12 | 0 | 33 | 1
COC(=O)C1(C(F)(F)F)N=C2C=CC=CN2C(c2ccc(Cl)cc2)=N1 (centres undefined) | -2 | 0 | 4 | -1
O=c1c2c3c(sc2n2cnnc2n1Cc1ccccc1)CCCC3 | -5 | 1.9* | 18 | 0
Cn1nccc1Nc1cc(C(=O)Nc2ccc3c(c2)OCO3)ccn1 | -7 | 0 | 15 | 0
COc1ccc(CCNc2ncnc3ccccc23)cc1OC | 63* | 0 | -1 | 2
CC(C)N(C(=O)C[n+]1cccc(/C=N/O)c1)C(C)C | -5 | 0 | 6 | 1
CCOC(=O)N1CCc2c(sc(NC(=O)/C=C/c3cccs3)c2C#N)C1 | 49* | 0 | 0 | 1
N#C/C(=C\c1ccc(Cl)cc1)C(=O)Nc1nccs1 | -2 | 0 | -9 | -1
CCCCC(=O)NC(c1ccccc1Cl)c1ccc2cccnc2c1O (centres undefined) | 87* | -2 | 31 | -2
CC(=O)C1=C(C)NC(SCC(=O)c2ccc(C)c(C)c2)=C(C#N)C1c1ccco1 (centres undefined) | 9 | 1.9* | 23 | 0
COc1ccc(N2Cc3ccc(C(=O)N/N=C/c4ccco4)cc3C2)cc1 | -21 | 1 | 23 | 0
O=C(O)c1cc(=O)c(O)c2c(O)c(O)c(O)cc2c1 | -1 | 0 | 89* | 0
Cc1ccc(C(=O)Nc2ccc3c(c2)OCO3)cc1 | 44* | 0 | 8 | -5
Cc1ccc(C(=O)Nc2ccc(C(=O)O)cc2)cc1 | 45* | 0 | 8 | -1
Cc1nc(C)c(C(=O)NC(C)c2cnn(-c3ccccn3)c2C)s1 (centres undefined) | 45* | 0 | -2 | 3
S=C(NNc1nc(N2CCCC2)nc(N2CCCC2)n1)NC1CCCCC1 | 39* | 0 | -11 | 0
Clc1cccc(-c2cnn3c(NCc4ccco4)ccnc23)c1 | 18 | 2.0* | 11 | -2
Cc1nc(C)n(-c2ccc(Nc3nccc(N(C)Cc4ccccc4)n3)cc2)n1 | 51* | 1 | 24 | 0
Cc1[nH]ncc1-c1ccc(NC(=O)OCc2ccccc2)c(OCCN(C)C)c1 | -15 | 0 | 26 | 0
SMILES | TEAD-YAP inh | FBW7 act | MITF inh | GPR151 activ
COc1cc(OC)cc(C(=O)N2CCN(Cc3ccc(OC)c(OC)c3)CC2)c1 | 3 | 0 | 35 | 1
Cc1ccc(Nc2nc(NCc3ccco3)c3ccccc3n2)cc1 | 46* | 0 | 5 | 1
CN(C)c1ccc(/C=C2/SC(=O)NC2=O)cc1Br | -50 | 0 | -11 | -2
COc1cc(Nc2nccn3c(-c4ccccc4)cnc23)cc(OC)c1OC | 59* | -1 | -14 | 0
CC1=C(C(=O)Nc2cccc(C)n2)C(c2ccc(Br)cc2)C2=C(CCCC2=O)N1 (centres undefined) | 16 | 0 | -1 | 2
O=C(O)C(O)C(O)C(O)C(O)C(=O)O (centres undefined) (tested in a mixture with another compound) | . | 0 | -4 | 0
CC1CCCN(c2ccc3nc4ccccc4c(=O)n3n2)C1 (centres undefined) | 71* | 0 | 9 | -4
Cc1cc(C)c(CSc2nnnn2-c2ccc(C(N)=O)cc2)c(C)c1 | 61* | 0 | 19 | -2
CCOc1ccccc1N=CC1=C(O)CC(c2ccccc2)CC1=O (centres undefined) | 5 | 2.0*! | 3 | 1
CCCOC(=O)C1=C(C)NC2=C(C(=O)CC(c3ccc(OC)c(OC)c3)C2)C1c1cccc(C)c1 (centres undefined) | 33* | 0 | -10 | 2
O=C1NC(=O)C(=Cc2cc(Br)c(I)o2)C(=O)N1 | 2 | -1 | 59* | -1
CC(C)c1ccc2oc(-c3ccc(NC(=O)COc4ccc5ccccc5c4)cc3)nc2c1 | 42* | 0 | 2 | 0
CCCCS(=O)(=O)CC(COC(=O)c1ccccc1)S(=O)(=O)CCCC (centres undefined) | 33* | 0 | 11 | 0
O=[N+]([O-])c1cccc(C2Nc3ccc4ccccc4c3C3C=CCC32)c1 (centres undefined) | 40* | 0 | 3 | 0
COc1cccc(-c2csc3nnc(SCC(=O)c4ccc(NC(C)=O)cc4)n23)c1 | 3 | 13* | 10 | 0
NC(=O)[C@@H]1CCCN1C1CCN(c2cccc(NC(=O)CCCc3ccccc3)c2)CC1 | 39* | 0 | -8 | 1
Cc1ccc(SCC(=O)NC2CC2)cc1 | -19 | 0 | 15 | -1
Cc1ccc(-c2ncn(-c3ccc(Nc4ncc(F)c(-c5cnn(C)c5)n4)cc3)n2)cn1 | 46* | 0 | 11 | -2
O=C(N/N=C/c1ccc(O)cc1O)c1ccc(CN2C(=O)c3cccc4cccc2c34)cc1 | 33* | -1 | 21 | 3
O=C1CN(C(=O)C2CC2)C(c2ccc(F)cc2)c2cc(Br)ccc2N1 (centres undefined) | 9 | 0 | 2 | -1
Cc1ccc(-c2cn3c(n2)sc2cc(C(=O)N4CCC(C(N)=O)CC4)ccc23)cc1 | -39 | 1 | 6 | 0
CCOc1ccc(C2Oc3ccc(Br)cc3C=C2[N+](=O)[O-])cc1OCC (centres undefined) | 41* | 0 | 29 | -1
O=C(Cc1ccccc1)Nc1cc(Cl)ccc1Cl | -2 | 0 | -3 | 1
CCN1CCN(CCCN2C(=S)N(c3ccc(Cl)cc3)C(=O)C2CC(=O)Nc2ccc(OC)cc2)CC1 (centres undefined) | -2 | 1 | 0 | 0
O=C(N1CCCC1)N1c2ccccc2Sc2ccccc21 | 29 | 1 | 12 | -1
SMILES | TEAD-YAP inh | FBW7 act | MITF inh | GPR151 activ
Clc1ccc(CCNc2ncnc3c2cnn3-c2ccc(Cl)cc2)cc1 | 0 | 0 | 9 | 0
COc1ccc(Cn2c(=S)[nH]c3sc(C(=O)N(C)C)c(C)c3c2=O)cc1 | -7 | 0 | -6 | 0
CC(C)c1ccc(NC(=O)C2C3C=CC4(O3)C2C(=O)N(Cc2ccccc2Cl)C4C(=O)NC2CCCCC2)cc1 (centres undefined) | -8 | 0 | 1 | 0
CCCCCNC(=O)C1CCC(Cn2c(=O)[nH]c3ccccc3c2=O)CC1 (centres undefined) | -1 | 0 | -7 | 1
CN(C)c1ccc(C(=O)Nc2ccccc2C(N)=O)cc1 | 52* | 0 | -18 | -5
CN1CCN(C(c2ccccn2)c2ccc3cccnc3c2O)CC1 (centres undefined) | 15 | 0 | 90* | 0
COc1ccc(CCNC(=O)CCn2c(SCc3ccc(F)cc3)nc3ccccc3c2=O)cc1OC | 8 | 0 | -3 | 1
CCOc1cc2sc(N3CCC(C(=O)O)CC3)nc2cc1Br | 47* | 0 | 1 | 2

Source: PubChem BioAssay (The Scripps Research Institute Molecular Screening Center)
